Sampled rows, rich in hits. Any-hit rate of the full collection: about 3.5%.
Platelet DG rel = platelet dense granule release activity | human platelet-rich plasma, SFLLRN dense granule ATP release, luminescence | inhibition, %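 (compounds screened at 7.5 µM in platelet-rich plasma)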 | 300,000 tested, 0.22% active;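 active = mean replicate score, as percent of positive control, at or above 50; inconclusive = mean below 50 but at least one replicate at or above 50; inactive = mean and every replicate below 50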
PPC-1+TRAIL kill = compounds killing PPC-1 cancer cells with TRAIL present (potentiator screen, no TRAIL-free arm); PPC-1 cells + TRAIL, ATPLite viability luminescence; cell killing (% activity), % at 4 µM or 5 µM; 220,000 tested, 0.41% active;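 active = cell killing above 50% in the first pass at 4 µM, then a duplicate retest at 5 µM averaging 50% or more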;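 also: plate controls were cells with TRAIL plus DMSO for no effect and medium-only wells lacking cells for full effect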
TRAIL sens C8 = caspase-8 TRAIL sensitization. inhibition (viability loss, TRAIL sensitization), % at 10 µM. 360,000 tested, 1% active. AID 624354. NB7+C8 cells + TRAIL, ATPlite viability luminescence;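 active = compounds causing at least 50% loss of cell viability in the single-dose screen, relative to plate controls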
HSP90 inh = blocks HSP90-mediated luciferase refolding in reticulocyte lysate | Rabbit reticulocyte lysate, luciferase refolding luminescence, 3 h | inhibition, % at 5.6 µM | 290,000 tested, 0.91% active;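 active = inhibition above the screen-wide mean plus 3 SD, computed separately per campaign, cut at about 16% in these data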;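 also: 0% = DMSO wells and 100% = 60 µM geldanamycin wells; inhibitors lower the luminescence because luciferase stays unfolded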
TROY signal inh = blocks TROY-dependent signaling in reporter cells. Q293 LMP1-TROYcd NF-kB luciferase reporter, 4 h. inhibition, % at 10 µM. 360,000 tested, 0.98% active. AID 1347056;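 active = compounds whose plate-normalised and pattern-corrected inhibition of the luciferase reporter signal at the single screening dose is 50% or more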
TWEAK Fn14 block = inhibitors of TWEAK-Fn14 interaction signaling; TWEAK-stimulated Fn14 reporter cells, luciferase luminescence, 8 h; inhibition, % at 10 µM; 360,000 tested, 2% active; in the data active = inhibition above about 50%
* marks the source's active call; other numbers are inactive results; ? = inconclusive; / = no result shown.

SMILES	Platelet DG rel	PPC-1+TRAIL kill	TRAIL sens C8	HSP90 inh	TROY signal inh	TWEAK Fn14 block
Cn1c(N)nc2nc[nH]c2c1=S	/	/	-4	/	-9	-2
CC(=O)c1cccc(NS(=O)(=O)c2ccc(N/C=C/C(=O)c3ccc(F)cc3)cc2)c1	-8	18	23	-1	41	89*
CN(C(=O)COC(=O)c1cc(S(=O)(=O)N2CCOCC2)ccc1Cl)C1CCS(=O)(=O)C1 (stereo not given)	2	/	5	/	4	23
CCOC(=O)CCCCC1C(CCCC(=O)OCC)C=NN1C (stereo not given)	/	/	5	/	9	3
COc1ccc(OC)c(S(=O)(=O)NCC(c2ccco2)N2CCc3ccccc32)c1 (stereo not given)	4	/	-14	/	8	5
O=C(O)c1cc(S(=O)(=O)N2CCN(C(=O)c3ccco3)CC2)c(Cl)cc1Cl	5	/	1	0	-3	-11
CN1/C(=C\C=N\O)C(C)(C)c2ccccc21	-1	-3	-1	-2	0	-4
Cc1ccc(Cl)cc1NC(=O)C1CCCN1S(=O)(=O)c1ccc(-c2ccc(=O)[nH]n2)s1 (stereo not given)	2	/	8	-1	-39	-38
Cc1ccc(C(=O)C(C)OC(=O)CCS(=O)(=O)c2ccc(C)cc2)cc1 (stereo not given)	/	/	-20	/	8	17
N=c1oc2ccccc2cc1C(=O)Nc1ccc(F)cc1	4	/	13	1	-81	62*
CC(=O)c1c(C)[nH]c(C(=O)Nc2cccc3ccccc23)c1C	-2	/	0	5	46	40
CC(=O)NC(CC(=O)NCCCn1ccc2ccccc21)c1ccccc1 (stereo not given)	5	/	2	0	9	17
Cc1nn(-c2ccccc2)c(C)c1-c1ccccc1O	4	/	0	1	-11	-12
COc1ccccc1CNC(=O)CN(C)CC(=O)Nc1ccc(F)c(F)c1F	/	/	-11	/	0	-8
O=C(OCn1ncc(Br)c(Br)c1=O)c1ccc(F)cc1	-1	29	95*	3	83*	102*
O=C(Nc1nc(-c2ccc(S(=O)(=O)N3CCOCC3)cc2)cs1)c1ccccc1	-8	0	28	3	53*	85*
Cc1ccc2c(c1)NC(=O)c1cccnc1N2	14	4	1	-6	-25	-7
Cc1ccc2nc(-c3ccc(NC(=O)COC(=O)c4ccc([N+](=O)[O-])o4)cc3)sc2c1	9	51*	71*	2	21	78*
Cc1cc(-c2nc3ccccc3s2)ccc1N	/	/	72*	/	32	83*
CCOC(=O)/C=C/C(=O)Nc1cccc([N+](=O)[O-])c1	23	11	-30	-5	3	-20
CCC(CO)Nc1ncnc2c1cnn2-c1ccc(OC)cc1 (stereo not given)	-4	20	33	8	39	54*
COc1c(Cl)cc(Cl)cc1/C=C/C(=O)c1ccc(NC(=O)c2cccs2)cc1	-3	4	-14	-2	3	79*
CS(=O)(=O)c1ccc2nc(NC(=O)c3cccc([N+](=O)[O-])c3)sc2c1	37	/	62*	-2	-31	12
CCCCn1c(N)c(N(C(=O)CSc2nnnn2-c2ccc(C)cc2)C2CCCC2)c(=O)[nH]c1=O	/	/	10	/	17	1
O=C1C=C(Nc2ccccc2)c2ccccc2C1=O	-3	2	34	17*	-1	-2
SMILES	Platelet DG rel	PPC-1+TRAIL kill	TRAIL sens C8	HSP90 inh	TROY signal inh	TWEAK Fn14 block
OCCCNc1ncnc2c1cnn2-c1ccc(Cl)cc1	0	/	30	16*	15	68*
Cc1cc(C(=O)OCC(=O)Nc2c(Cl)cccc2C(F)(F)F)c(C)o1	-1	/	19	/	6	-11
Nc1nc(SCc2ccccc2)c2[nH]cnc2n1	-2	/	-7	0	7	9
CN(C(=O)CSc1nnc(C(F)(F)F)n1N)C1CCS(=O)(=O)C1 (stereo not given)	-3	14	-1	4	0	14
COc1ccc(CCNC(=O)CSc2n[nH]c(N)n2)cc1OC	-33	/	-4	-2	21	0
O=[N+]([O-])c1cc(S(=O)(=O)N2CCCC2)ccc1O	-23	9	-3	2	-19	0
CCN(CC)S(=O)(=O)c1cccc(-n2c(O)c(C=Nc3ccccc3C(=O)O)c3ccccc3c2=O)c1	7	-8	-18	0	42	53*
CC(C)C(=O)N1CCN(c2ccc(NC(=S)NC(=O)c3cc4ccccc4o3)cc2)CC1	-3	/	41	5	46	-19
CCOc1ccc(N(CC(=O)NCCc2ccccc2)C(=O)c2csnn2)cc1	-6	/	-10	0	-9	-3
CC(OC(=O)c1cc(S(=O)(=O)N(C)C)ccc1N1CCCC1)C(=O)NCc1ccccc1 (stereo not given)	-4	/	-7	-5	-17	0
Cc1cc(NCCCCCCCNc2cc(C)nc3cc([N+](=O)[O-])ccc23)c2ccc([N+](=O)[O-])cc2n1	/	/	58*	/	34	77*
CN(C)S(=O)(=O)c1ccc(C(=O)NCc2nnc(SCC(=O)N3CCCC3)o2)cc1	-26	/	0	-1	-6	-1
Cc1cc(C)nc(N2N=C(c3ccccc3)CC2=O)n1	2	5	3	2	-10	-24
O=C1CC(c2ccccc2)CC(=O)C1CS(=O)(=O)c1ccccc1 (stereo not given)	7	4	5	-1	-6	7
O=C1OC(c2ccccc2)(c2cc(Br)c(O)c(Br)c2)c2ccccc21 (stereo not given)	/	/	-15	/	53*	33
Brc1ccc(-c2ccc(/C=N/Nc3nc4ccccc4[nH]3)o2)cc1	24	12	52*	-1	-24	-6
Cc1ccc(NC(=O)CCc2c(C)[nH]c(=O)c(C#N)c2C)cc1	30	/	4	0	-29	-13
C=CCNC(=O)c1cc(-c2ccc3c(c2)OCO3)on1	9	/	51*	15	5	48
O=C(Nc1ccc(Cc2ccncc2)cc1)C1CCC(N2C(=O)C3C4C=CC(C5CC45)C3C2=O)CC1 (stereo not given)	3	1	33	1	53*	47
O=C(/C=C/c1ccccc1)C1C(=O)c2ccccc2C1=O	-4	37	87*	0	-30	28
O=C(COc1ccc2ccccc2c1)NC1=NCCS1	7	11	32	2	-48	19
COc1ccc(/C=C/C(=O)c2ccc(O)cc2)cc1COc1ccc(F)cc1	8	-5	5	-2	4	55*
O=C(Cn1c(-c2cncs2)nc2ccccc21)NCc1ccccc1	13	-6	-6	16*	-4	29

Compound activity: PubChem, several laboratories
